# Source: PubChem (National Center for Advancing Translational Sciences (NCATS))
# A selection: hits, their analogues and other compounds. The true share with any hit is near 8%.
# KB-3-1 tox: KB-3-1 parental cell cytotoxicity; KB-3-1 viability, CellTiter-Glo ATP luminescence, 72 h; Potency, µM (top dose mostly 46.1 µM), usual class: cytotoxic; actives 1.4% (n = 400,000); AID 1347075; also: % is scaled to controls: 0 for no effect and ±100 for the full control effect; nearly all actives have a fitted effect of over 60% in size
#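 Screening of KB-3-1 cells (DMEM, 10% FBS, phenol-red free) ran from lowest to highest compound concentration; after 72 h at 37 °C viability was read luminescently and curves fitted.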
# SW480 rereplic: induces DNA re-replication in SW480 colon adenocarcinoma cells. actives 1.8% (n = 340,000). SW480 DNA re-replication, Hoechst DNA content imaging, 48 h. Potency, µM (highest dose often 46.1 µM), without a hit: top-dose re-replication activation, hits mostly activators; also: % of control where 0% means no effect; nearly all actives have a fitted effect of over 55% in size
#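 Treated cells incubate 48 hr (37 C, 5% CO2), are stained 40 min with Hoechst, and nuclear fluorescence is enumerated; a rise in nuclei with high DNA signal marks re-replication.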
# HT1080 IDH1KD tx: toxicity to HT-1080 IDH1 knockdown cells (counter line); HT-1080 IDH1 knockdown viability, ATP luminescence, 48 h; Potency, µM (series often up to 46.1 µM), for the others: top-dose activity, negative = toxicity, most hits filed as cytotoxic; actives 2% (n = 360,000); AID 686971;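 also: 0% = DMSO wells and -100% = cell-free medium wells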
#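 Using the IDH1-knockdown HT-1080 line run in the same batch and compound series as the NT line, viability after 48 h at 37 °C was determined by CellTiter-Glo luminescence and expressed as % activity.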
# MCF10A rerep: DNA re-replication induction in MCF 10a cells; MCF 10A DNA re-replication, Hoechst nuclear intensity, 48 h; Potency, µM (highest dose often 46.1 µM), for the others: at the top dose activity, positive = re-replication, actives largely listed as activators; actives 2.9% (n = 350,000); AID 624296; also: % of control where 0% means no effect; nearly all actives have a fitted effect of over 50% in size
# KB-V1 cytotox: KB-V1 MDR subline cytotoxicity | KB-V1 MDR cells viability, CellTiter-Glo, 72 h | Potency, µM (top dose mostly 46.1 µM), hits mostly cytotoxic | actives 3.4% (n = 400,000) | AID 1347076; also: % is scaled to controls: 0 for no effect and ±100 for the full control effect; nearly all actives have a fitted effect of over 60% in size
#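 Cells of the MDR subline KB-V1 are plated, dosed with compound at multiple concentrations, and incubated 72 h at 37 degrees C; CellTiter-Glo is then added and luminescence read after 10 min.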
# HT1080NT lethal: kills 2HG-producing HT-1080-NT fibrosarcoma cells | HT-1080-NT fibrosarcoma viability, CellTiter-Glo ATP luminescence, 48 h | Potency, µM (titrated, usually from 46.1 µM), for the others: at the highest dose activity, negative = less viability, hits mostly cytotoxic | actives 1.6% (n = 360,000) | AID 686970;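 also: NT is the 2HG producing partner of a matched IDH1 knockdown line; 0% = DMSO-treated cells and -100% = media-only wells without cells; nearly all actives have a fitted effect of over 55% in size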
#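 A 48-hour cytotoxicity screen used HT-1080-NT cells plated 2 hours before compound delivery. ATP-based CellTiter-Glo luminescence measured viability, normalized to DMSO and no-cell controls.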
# Numbers without * were called inactive; i = inactive; ? = inconclusive; . = no result shown; ! = repeats disagree; [ ] = remark or other dose. Calls follow the shape of the dose curve; as a rule, active = well fitted curve in the direction sought with a large enough effect; inconclusive = small, poorly fitted or top-dose-only effect, or another doubt; inactive = no such curve, though single readings can be large; an effect the other way counts as inactive or inconclusive. Potency is read from the fitted curve at half-maximal effect.
SMILES,KB-3-1 tox,SW480 rereplic,HT1080 IDH1KD tx,MCF10A rerep,KB-V1 cytotox,HT1080NT lethal
CCCc1nc(SCC(=O)N2CCOCC2)c2c(C)c(C)sc2n1,i,3%,0%,?,9.2µM*,-5%
O=C(CSc1nc2ccccc2s1)N1N=C(c2cccs2)CC1c1ccc(F)cc1 (centres undefined),i,0%,-5%,16µM*,?,-1%
CC(NC(=O)CSc1n[nH]c(-c2ccccc2Cl)n1)c1nc2ccccc2n1C (centres undefined),i,.,.,.,i,.
O=C(Nc1ccc2c(c1)nc1n2CCSC1)c1ccccc1,?,-11%,1%,3%,13µM*,-1%
CC1=C(CC(=O)c2ccccc2)C(=O)c2ccccc2C1=O,?,?,?,?,10µM*,?
O=C1c2ccccc2-c2onc3ccc(NCc4ccco4)c1c23,i,?,?,-3%,10µM*,-21%
COc1ccc(-c2cc3c(=O)n(CC(=O)Nc4ccc(Br)c(C)c4)ccn3n2)cc1OC,i,.,.,.,i,.
Cc1ccc(-c2cnc(C3CC3)o2)cc1S(=O)(=O)Nc1ccc(F)cc1Cl,i,.,.,.,?,.
NC(=O)C1CCN(C(=O)COc2ccc(S(=O)(=O)NC3CCCC3)cc2)CC1,?,-16%,11%,-12%,?,11%
Cc1ccc2nc(-c3ccc(NC(=O)CSc4nccc(=O)[nH]4)cc3)sc2c1,i,19%,-20%,?,i,-7%
CCOc1ccc(NC(=O)CN2C(=O)CC(C)Sc3ccccc32)cc1 (centres undefined),i,.,.,.,i,.
COc1cccc2sc(N(CCN(C)C)C(=O)/C=C/c3cccs3)nc12,i,18%,?,?,i,-16%
CCCCCCC[n+]1c(/C=C/c2ccc(N(C)C)cc2)sc2ccccc21,i,.,.,.,?,.
CN(C)S(=O)(=O)c1ccc2c(c1)c(=O)c(C(=O)N1CCN(c3cccc(Cl)c3)CC1)cn2C,i,.,.,.,i,.
COCCN1C(=O)c2oc3ccc(C)cc3c(=O)c2C12C(=O)N(C)c1ccccc12 (centres undefined),i,.,.,.,i,.
c1ccc(CSc2nnc(-c3ccccc3)c(-c3ccccc3)n2)cc1,i,?,-2%,8.2µM*,18µM*,-20%
c1ccc2c(c1)nc(N1CCOCC1)c1c3ccccc3[nH]c21,i,?,-1%,3.7µM*,21µM*,9%
COC(=O)[C@@]12C[C@@H](CC(=O)NCC34CC5CC(CC(C5)C3)C4)C(=O)N(Cc3ccco3)C1=CCC(C)(C)C2,?,.,?,.,15µM*,21µM*
O=C1Nc2ccccc2-n2nnnc2C1N1CCN(c2ccc(C(F)(F)F)cn2)CC1 (centres undefined),?,.,7%,.,21µM*,13%
COc1ccccc1CNC(=O)C1CC2Cn3c(nc4cc(C)c(C)cc43)C2N1C (centres undefined),13µM*,18%,-4%,1%,i,-9%
Cn1c(=O)c2sccc2n2c(CCC(=O)N3CCN(c4cccc(Cl)c4)CC3)nnc12,i,.,.,.,i,.
COc1ccc(-c2noc(C3CCCN(C(=O)c4ccccc4OC)C3)n2)cc1OC (centres undefined),i,13%,-23%,-16%,i,-3%
O=C1c2ccccc2C(=O)c2c1ncn2-c1ccccc1,?,16µM*,-18%,?,21µM*,?
Cc1ccc(C(=O)N2c3ccccc3N(Cc3ccccc3)C(=O)C2(C)C)cc1,i,?,?,4%,6.5µM*,-30%
CCCc1nc2ccc(C)cn2c1Cc1ccccc1C(F)(F)F,i,.,33µM*,.,i,26µM*
SMILES,KB-3-1 tox,SW480 rereplic,HT1080 IDH1KD tx,MCF10A rerep,KB-V1 cytotox,HT1080NT lethal
CCc1sc(NC(=O)CN2CCC(C(N)=O)CC2)nc1-c1ccccc1,i,-7%,5%,-1%,i,5%
COCCn1c(SCC(=O)c2ccccc2)nc2cc(C(=O)NC3CCCC3)ccc2c1=O,i,.,.,.,i,.
O=C1C=CC(=O)N1c1ccc(OC(F)F)cc1,?,23µM*,16µM*,?,?,?
COc1cc(/C=C(/C(=O)c2cccs2)c2nc3ccccc3[nH]2)ccc1O,?,7.3µM*,5µM*,4.1µM*,16µM*,7.9µM*
Cc1ccc(C(=O)COC(=O)c2cccc(NC(=O)c3ccc(Cl)cc3Cl)c2)cc1,i,.,.,.,?,.
COc1cc(S(=O)(=O)Nc2cc(C)cc(C)c2)ccc1F,i,?,?,?,23µM*,?
Cc1cc(F)ccc1S(=O)(=O)N1CCCOC1CNC(=O)C(=O)NCCc1c[nH]c2ccccc12 (centres undefined),?,18%,-4%,?,3.3µM*,-2%
COc1ccc(C2Nc3ccccc3C(=O)N2Cc2ccccc2)cc1COc1ccc([N+](=O)[O-])cc1 (centres undefined),i,.,.,.,i,.
O=C(Nc1ccccc1)c1ccccc1NC(=O)C1CCCCC1,i,3%,-11%,?,i,-9%
CC1=C(C(=O)Nc2cccnc2)C(c2ccccc2)n2nc(SCc3ccccc3F)nc2N1 (centres undefined),i,.,.,.,?,.
c1ccc(CSc2nnc(Cc3ccccc3)o2)cc1,i,0%,2%,0%,i,2%
O=C(Nc1ccc(F)cc1F)c1ccc(S(=O)(=O)N2CCCCC2)cc1,.,-1%,-21%,13%,.,0%
Cc1cc(C)c(NC(=O)C(C)n2c(=O)cc(-c3ccccc3)c3c(C)nn(C)c32)c(C)c1 (centres undefined),i,.,.,.,i,.
CC(/C=C/c1ccccc1)=N\NC(=O)c1ccc2c(c1)OCCO2,?,18µM*,-26%,21%,i,-14%
CN(Cc1ccccc1O)CC1CCCN(CCc2ccc(Cl)cc2)C1 (centres undefined),i,1%,?,?,?,?
CCOC(=O)c1[nH]c(C)c(CCC(=O)Nc2ccc(C(C)=O)cc2)c1C,i,.,.,.,?,.
CCNC(=O)/C(C#N)=C/c1c(N2CC(C)OC(C)C2)nc2ccccn2c1=O (centres undefined),i,12%,17%,13%,?,24%
CC(c1cccs1)N(Cc1ccco1)C(=O)Nc1ccc(Cl)c(Cl)c1 (centres undefined),i,?,-25%,?,16µM*,-17%
